From PubChem BioAssay AID1508622 (National Center for Advancing Translational Sciences (NCATS), 2021)
Unmarked numbers belong to inactive results. The call rests on the fitted dose curve; in most records, active means well fitted activation curve with a large enough effect; inconclusive means small, poorly fitted or top-dose-only effect; inactive means no such curve, though single readings can be large or run the other way.

assay: Confirmatory qHTS for Identification of Small Molecule Activators of Huntingtin-Antisense Promoter Activity; conditions: HEK293 HTT-AS promoter firefly luciferase reporter, 24 h; series mostly up to 57.5 µM; activity change, positive = activation: at the top concentration
Summary of the method: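 2,500 luciferase reporter HEK293 cells/well; 24 h culture; cpds up to 57.5 uM final, PTC124 50 uM ctrl; 24 h, 37C; Dual-Glo FLuc reagent, 10 min RT; lum. Norm.: vehicle 0%, zero RLU -100%.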

| Structure (SMILES) | activity change, positive = activation [%] |
| --- | --- |
| CCOC(=O)C1CCC(CN(Cc2ccccc2)S(=O)(=O)c2ccc(Cl)cc2)CC1 (stereo unspecified) | -34 |
| COc1cccc(C(=O)NC(c2ccc(Cl)cc2)c2cc(Cl)c3cccnc3c2O)c1 (stereo unspecified) | -28.6 |
| COc1ccc(S(=O)(=O)NCCc2cc3ccc(C)c(C)c3[nH]c2=O)cc1 | -25.6 |
| CCc1ccc(NC(=O)c2ccc(F)c(S(=O)(=O)NCc3ccc(Cl)c(Cl)c3)c2)cc1 | -17.2 |
| CN1C(=O)c2ccccc2Sc2ccc(NC(=O)NCc3ccc(Cl)cc3)cc21 | -93.9 |
| COc1cc(Cn2c(=O)oc3ccc(C)cc32)ccc1OCCC(C)C | -26.9 |
| Cc1ccc(CCNC(=O)c2cc3c(s2)-c2ccccc2OC3)cc1 | -43.9 |
| O=C(NCc1ccccc1)C(=O)NCC(c1ccco1)S(=O)(=O)c1ccc(Cl)cc1 (stereo unspecified) | -34.3 |
| CCCCN(CC)C(=O)C1CCC(CNS(=O)(=O)c2cccc3nsnc23)CC1 (stereo unspecified) | -35.2 |
| COc1cc(C(=O)NCCSc2c(-c3ccccc3)[nH]c3ccccc23)cc(OC)c1OC | -36.2 |
| CCN(c1ccccc1)S(=O)(=O)c1c(-c2ccc(C)cc2)csc1C(=O)OC | -32.5 |
| Cc1cccc(Cn2c(SCc3ccc(C(=O)N4CCC(C)CC4)cc3)nc3ccncc32)c1 | -34.5 |
| CCC(C(=O)NCCc1cc(OC)ccc1OC)n1nc(C)c2c(C)n(-c3ccccc3)nc2c1=O (stereo unspecified) | -49.5 |
| Fc1cc(Br)ccc1Nc1c2c(nc3nc(-c4cccs4)nn13)CCCC2 | -49.7 |
| COc1ccc(OC)c(CCNC(=O)c2cnn(-c3ccc(C)cc3C)c2C2CCN(C(=O)OC(C)(C)C)CC2)c1 | -34 |
| COc1ccc(N(Cc2ccccc2)C(=O)c2nc(SC)ncc2Cl)cc1 | -54 |
